PubChem BioAssay (NCI)
This is part of a sample that, as a whole, favours compounds with a hit. Of some 79,000 tested, about 15% had one in any assay. The source made the active and inactive calls. Rule as the data show it: active = growth inhibition above about 70%; inactive = the rest.

Legend:
[1] = NCI Yeast Anticancer Drug Screen. Data for the rad50 strain (AID 155);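 also: 0% = growth of vehicle-only cultures of the same strain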; details: S. cerevisiae rad50 strain growth inhibition, stronger effect = higher value
Procedure, shortened: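 Relative growth inhibition (compound vs vehicle) was measured in yeast with a defined repair-gene alteration.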

[2] = NCI Yeast Anticancer Drug Screen. Data for the mec2-1 strain (AID 157); details: S. cerevisiae mec2-1 strain, stronger effect = higher value
Procedure, shortened: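 Readout is yeast growth inhibition, normalised to vehicle-treated controls, in the mec2-1 strain exposed to compound.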

[3] = NCI Yeast Anticancer Drug Screen. Data for the sgs1 mgt1 strain (AID 161);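 also: 0% = growth of cultures given vehicle only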; details: S. cerevisiae sgs1 mgt1 strain, stronger effect = higher value
Procedure, shortened: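 Percent growth inhibition was derived by comparing compound-exposed mutant yeast with vehicle-exposed cultures. The strain carries alterations in DNA damage repair.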

[4] = NCI Yeast Anticancer Drug Screen. Data for the cln2 rad14 strain (AID 165);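 also: 0% = growth equal to vehicle treated cultures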; details: S. cerevisiae cln2 rad14 strain, stronger effect = higher value
Procedure, shortened: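 Relative to vehicle controls, growth inhibition of compound-treated cln2 rad14 yeast was recorded.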

[5] = NCI Yeast Anticancer Drug Screen. Data for the bub3 strain (AID 167); details: S. cerevisiae bub3 mutant strain, stronger effect = higher value
Procedure, shortened: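 Screening used yeast with an engineered genetic alteration affecting cell cycle control. Compound-exposed cultures were compared with vehicle cultures, and reduced growth was taken as inhibition.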

[6] = NCI Yeast Anticancer Drug Screen. Data for the mlh1 rad18 strain (AID 175); details: S. cerevisiae mlh1 rad18 strain growth inhibition, stronger effect = higher value
Procedure, shortened: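 Test agents were incubated with a yeast strain of defined genotype (DNA damage repair defect). Inhibition of growth was derived by comparison with vehicle-exposed cultures.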

[7] = at 5.0 µM (retest, dose inferred, filed as 0.5)
[8] = at 50.0 µM (retest, dose inferred, filed as 5.0)

Measured: growth inhibition

O=C(O)C1C(C(=O)O)C2C(=O)C=CC1N2Cc1ccccc1 (stereo not given)
active: [1]; at 50.0 µM 79.8% | [2]; at 50.0 µM 81.2% | [3]; at 50.0 µM 78.5% | [5]; [8] 73% | [5]; at 50.0 µM 91.4% | [6]; [8] 76% | [6]; at 50.0 µM 87.8%
inactive: [1]; [7] 11% | [1]; [8] 46% | [2]; [7] 1% | [2]; [8] 61% | [3]; [7] 5% | [3]; [8] 65% | [4]; [7] -8% | [4]; [8] 31% | [4]; at 50.0 µM 46.3% | [5]; [7] 21% | [6]; [7] 3%

O=C(O)/C=C\c1cc2ccccc2c2ccccc12
active: [1]; [8] 98% | [1]; at 50.0 µM 98.8% | [2]; [8] 99% | [2]; at 50.0 µM 98.8% | [3]; [8] 98% | [3]; at 50.0 µM 98.4% | [4]; [8] 99% | [4]; at 50.0 µM 98.3% | [5]; [8] 99% | [5]; at 50.0 µM 98.5% | [6]; [8] 99% | [6]; at 50.0 µM 98.6%
inactive: [1]; [7] 13% | [2]; [7] -11% | [3]; [7] 18% | [4]; [7] 11% | [5]; [7] 8% | [6]; [7] 18%

CCCCCCCCCCCCCCCC[N+](C)(C)CCl
active: [1]; [7] 99% | [1]; [8] 100% | [1]; at 50.0 µM 85.6% | [2]; [7] 99% | [2]; [8] 100% | [2]; at 50.0 µM 89.7% | [3]; [7] 99% | [3]; [8] 100% | [3]; at 50.0 µM 82.2% | [4]; [7] 99% | [4]; [8] 99% | [4]; at 50.0 µM 89% | [5]; [7] 99% | [5]; [8] 100% | [5]; at 50.0 µM 87.3% | [6]; [7] 99% | [6]; [8] 100% | [6]; at 50.0 µM 80.1%

N#Cc1c(N)nc2c(N=Nc3ccccc3)c(N)nn2c1Nc1ccccc1
inactive: [1]; [7] -2% | [1]; [8] 38% | [1]; at 50.0 µM 51.5% | [2]; [7] -2% | [2]; [8] 39% | [2]; at 50.0 µM 16.4% | [3]; [7] 19% | [4]; [7] 1% | [4]; [8] 5% | [4]; at 50.0 µM 16.4% | [5]; [7] -5% | [5]; [8] 31% | [5]; at 50.0 µM -30.6% | [6]; [7] -4% | [6]; [8] 55%
active: [3]; [8] 85% | [3]; at 50.0 µM 79.2% | [6]; at 50.0 µM 76.1%

CCC[C@H]1[C@H](CCC)[C@@]2(OC(=O)C3=C2CCC=C3)[C@]12OC(=O)C1=C2CCC=C1
inactive: [1]; [7] -2% | [2]; [7] 2% | [3]; [7] 3% | [4]; [7] -7% | [5]; [7] 2% | [6]; [7] 1%
active: [1]; [8] 98% | [1]; at 50.0 µM 87.8% | [2]; [8] 99% | [2]; at 50.0 µM 87.4% | [3]; [8] 98% | [3]; at 50.0 µM 92% | [4]; [8] 99% | [4]; at 50.0 µM 91.7% | [5]; [8] 98% | [5]; at 50.0 µM 89% | [6]; [8] 98% | [6]; at 50.0 µM 89.8%

C(=C\c1cnnc2ccccc12)/c1ccco1
inactive: [1]; [7] 2% | [1]; [8] 32% | [1]; at 50.0 µM 58.2% | [2]; [7] 5% | [2]; [8] 33% | [2]; at 50.0 µM 20.4% | [3]; [7] 6% | [3]; [8] 39% | [3]; at 50.0 µM 29.4% | [4]; [7] 2% | [4]; [8] 31% | [5]; [7] -2% | [5]; [8] 27% | [5]; at 50.0 µM 18.8% | [6]; [7] 2% | [6]; [8] 40% | [6]; at 50.0 µM 39.8%
active: [4]; at 50.0 µM 80.8%

CC1OC(OC2C(Oc3c(-c4ccc(O)c(O)c4O)oc4cc(O)ccc4c3=O)OC(CO)C(O)C2O)C(O)C(O)C1O (stereo not given)
inactive: [1]; [7] -4% | [1]; [8] -8% | [1]; at 50.0 µM 22.9% | [2]; [7] -5% | [2]; [8] 0% | [2]; at 50.0 µM -5.3% | [3]; [7] -5% | [3]; [8] 1% | [3]; at 50.0 µM -7.95% | [4]; [7] 7% | [4]; [8] 0% | [4]; at 50.0 µM -8.85% | [5]; [7] -1% | [5]; [8] 0% | [5]; at 50.0 µM 3.25% | [6]; [7] -5% | [6]; [8] -6% | [6]; at 50.0 µM -10.7%

C=C1C(=O)O[C@H]2C3C(=C(C)CC[C@@H]12)C(=O)[C@@H]1OC31C (stereo not given in full)
active: [3]; [8] 74%
inactive: [1]; [7] 22% | [1]; [8] 49% | [1]; at 50.0 µM 36.8% | [2]; [7] 16% | [2]; [8] 52% | [2]; at 50.0 µM 37.2% | [3]; [7] 35% | [3]; at 50.0 µM 46% | [4]; [7] 19% | [4]; [8] 51% | [4]; at 50.0 µM 34% | [5]; [7] 21% | [5]; [8] 60% | [5]; at 50.0 µM 23.9% | [6]; [7] 19% | [6]; [8] 62% | [6]; at 50.0 µM 46.2%

CC(C)C1=CC23CCC4C(C)(C(=O)O)CCCC4(C)C2CC1CC3C#N (stereo not given)
inactive: [1]; [7] 19% | [1]; [8] 56% | [2]; [7] 18% | [2]; [8] 34% | [3]; [7] 12% | [3]; [8] 42% | [4]; [7] 3% | [4]; [8] 57% | [5]; [7] -1% | [5]; [8] 49% | [6]; [7] 13% | [6]; [8] 39%
active: [1]; at 50.0 µM 98% | [2]; at 50.0 µM 98.5% | [3]; at 50.0 µM 98.5% | [4]; at 50.0 µM 97.1% | [5]; at 50.0 µM 98.5% | [6]; at 50.0 µM 98.2%

CN(C)C(N)=NC#N
active: [1]; at 50.0 µM 73.2% | [2]; [8] 86% | [2]; at 50.0 µM 75.7% | [3]; [8] 96% | [5]; [8] 95% | [6]; [8] 71%
inactive: [1]; [7] 25% | [1]; [8] 47% | [2]; [7] 22% | [3]; [7] 27% | [3]; at 50.0 µM 51.2% | [4]; [7] 20% | [4]; [8] 54% | [4]; at 50.0 µM 9.65% | [5]; [7] 29% | [5]; at 50.0 µM 65.2% | [6]; [7] 33% | [6]; at 50.0 µM 67%
